# In the library only some 3.7% were active in any assay of this set; here they are far more common.
# ClpP mod – qHTS Assay for Activators of ClpP; ATP-dependent Clp protease proteolytic subunit (Bacillus subtilis (strain 168)), P80244; purified B. subtilis ClpP, FRET peptide cleavage, 20 min; Potency, µM (top dose mostly 57.5 µM); 340,000 tested, 1.9% active; active = well fitted falling curve with a large enough effect; inconclusive = small, poorly fitted or top-dose-only effect; inactive = no such curve, though single readings can be large or run the other way; also: the source files actives as falling curves though it sought activators and does not explain the sign; nearly all actives have a fitted effect of over 65% in size
# Target sequence (P80244 whole entry, looked up): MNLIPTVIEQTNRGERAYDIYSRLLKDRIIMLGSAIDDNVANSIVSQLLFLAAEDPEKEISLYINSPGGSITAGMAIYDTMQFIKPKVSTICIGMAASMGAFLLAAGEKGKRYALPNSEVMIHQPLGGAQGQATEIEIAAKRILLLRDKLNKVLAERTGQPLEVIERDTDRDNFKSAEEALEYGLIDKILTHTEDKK
#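 Purified B. subtilis ClpP, 10 microg/mL final in Tris/HCl pH8 with KCl, BSA, glycerol and Tween-20, cleaved an Abz/nitrotyrosine-quenched decapeptide. Fluorescence (ex 320, em 430) was read at 0 and 20 min at room temperature. Delta was normalized to 5.8 microM ADEP and DMSO/no-enzyme controls.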
# A549 tox – Nrf2 qHTS screen for inhibitors: counterscreen for cytotoxicity. A549 ARE-Fluc cells, CellTiter-Fluor viability, 18-24 h. Potency, µM (series often up to 46 µM), hits mostly inhibitors. 390,000 tested, 0.16% active
#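 Cytotoxicity counterscreen: CellTiter-Fluor fluorescence was measured in A549 ARE_Fluc cells after 18-24 h of compound exposure in a concentration series. The subsequent BugLite luminescent read reports ARE-luciferase activity.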
# Nrf2 inh – Nrf2 qHTS screen for inhibitors. A549 ARE-Fluc reporter, luciferase luminescence, 18-24 h. Potency, µM (doses to about 46 µM), actives largely listed as inhibitors. 360,000 tested, 2.1% active; also: nearly all actives have a fitted effect of over 60% in size
#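 Reporter: ARE-Fluc in A549. Exposure: 18-24 h, 37 °C, 5% CO2, 5% FBS OPTI-MEM. Readouts: fluorescent cytotoxicity (CellTiter-Fluor), then luminescent Nrf2 signal after BugLite.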
# TCR activator – Activators of T cell receptors: qHTS campaign. primary human leukocytes, anti-CD3, IL-2 HTRF, 48 h. Potency, µM (series often up to 9.22 µM), usual class: activators. 330,000 tested, under 10 active. AID 504894, 2011
#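 Using a-CD3 beads without co-stimulation, primary human leukocytes were exposed to compounds for 48 hr. An HTRF IL-2 kit measured the cytokine, with europium-to-d2 energy transfer producing emission at 665nm upon 320nm excitation.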
# Nrf2 activator – qHTS of Nrf2 Activators; 410,000 tested, 0.31% active; Potency, µM (series often up to 46.1 µM), usual class: activators; AREc32 ARE-luciferase reporter (MCF7-derived line), luminescence, 24 h; AID 624171, 2012; also: nearly all actives have a fitted effect of over 65% in size
#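 Cells of the AREc32 ARE-luciferase line are plated in OPTI-MEM containing 5% FBS and left overnight at 37 deg C. Compounds are pinned in, incubation continues 24 hr, and firefly luciferase signal is then measured.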
# miR-21 reporter – qHTS Assay for Modulators of miRNAs and/orActivators of miR-21 | HeLa miR-21 FLuc reporter, luciferase, 48 h | Potency, µM (highest dose often 38.3 µM), usual class: activators | 340,000 tested, under 10 active | AID 2288, 2010;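 also: miR-21 action dims this reporter so a rising signal means less miR-21 action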
#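 Compounds were titrated across several concentrations (up to approximately 40 uM) and incubated 48 hours with HeLa miR-21-FLuc reporter cells (miR-21 target sequence downstream of FLuc, endogenous miR-21). Readout was firefly luciferase luminescence after lytic detection reagent.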
# Numbers stand for hits; – = inactive; ? = inconclusive; · = not tested or not shown; [ ] = another dose, or the depositor's remark. Unless noted, calls follow the shape of the dose curve; as a rule, active = well fitted curve in the direction sought with a large enough effect; inconclusive = small, poorly fitted or top-dose-only effect, or another doubt; inactive = no such curve, though single readings can be large; an effect the other way counts as inactive or inconclusive.
SMILES,ClpP mod,A549 tox,Nrf2 inh,TCR activator,Nrf2 activator,miR-21 reporter
Cc1ccccc1-c1nnc(-c2cccs2)o1,–,–,–,–,11.2µM,–
Cc1cc(/C=C2/SC(=S)N(c3cccc(C(F)(F)F)c3)C2=O)c(C)n1-c1cccnc1,–,?,5.8µM,–,–,·
CCCc1cc(=O)[nH]c2nnc(SCC(=O)Nc3cccc(C)c3)n12,–,–,·,·,–,–
COc1cccc(C(=O)N2CCN(c3ccc(N4CCOCC4)nn3)CC2)c1,?,–,–,–,–,·
Cc1ccc(-c2n[nH]c(=S)n2Cc2ccccc2)cc1,–,–,?,–,–,–
Cc1ccc(NC(=O)COC(=O)c2ccco2)cc1S(=O)(=O)N1CCCCC1,–,·,·,·,–,·
CCc1nnc(NC(=O)c2ccc(S(=O)(=O)N(C)c3ccccc3)cc2)o1,–,–,?,–,–,?
COc1ccc(NC(=O)Cc2nnc(SCC(=O)Nc3cc(C)ccc3OC)n2C)cc1,25.1µM,–,–,–,–,–
Cc1ccc(NC(=O)CCC(=O)N2CCSc3ccccc32)cc1Cl,–,–,–,·,–,–
Cn1c(-n2cccc2)c(-c2c(-c3ccccc3)[nH]c3c2c(=O)n(C)c(=O)n3C)c(=O)n(C)c1=O,–,–,–,·,–,–
CCOc1ccc2oc(C(=O)NCc3nc4ccccc4[nH]3)c(C)c2c1,35µM,–,–,–,–,–
O=C(C1CC1)N1CCN(Cc2ccccc2)CC1,·,–,–,–,–,·
O=C(NCc1ccccc1Cl)c1cc2c(s1)-c1ccccc1SC2,25µM,–,–,·,–,–
N#Cc1c(-c2ccco2)cc(-c2ccc(F)cc2)nc1N,35µM,–,·,–,1µM,–
CCN(CC)c1cc(C)c2cc(NC(=O)/C=C/c3ccccc3OC(C)C)ccc2n1,–,?,–[9.27 µM],·,–,–
COc1cc(/C=C/C(=O)NCc2cccnc2)cc(OC)c1OC,25µM,–,–,–,–,–
CC(C)c1ccc(/C=C/C(=O)Nc2ccc(CN3CCOCC3)cc2)cc1,·,?,23µM,–,–,?
COc1ccc(-c2ccc(NS(=O)(=O)c3cccc(Cl)c3)cc2)nn1,–,–,·,·,–,–
O=C(CSCc1nc2ccccc2[nH]1)Nc1ccc2ccccc2c1,–,–,–,–,–,–
COCCNC(=O)c1cc2c(s1)-c1ccc(Cl)cc1SC2,·,–,?,–,–,–
COc1ccc(-c2cc3nc(-c4ccccc4)cc(N4CCN(C(C)=O)CC4)n3n2)cc1,–,·,·,·,–,·
COc1ccc(C2Nc3ccccc3C(=O)N2CCCN(C)C)cc1COc1ccc(NC(C)=O)cc1 (configuration not stated),·,–,–,·,·,·
COc1ccccc1CNC(=O)CSCc1nc(-c2ccc(OC)c(OC)c2)oc1C,?,–,?,·,–,–
CCN(CC(=O)Nc1c(F)cccc1F)C(=O)c1ccc(C(F)(F)F)cc1,–,–,–,–,–,–
COc1ccc(C(=O)Oc2cc(/C=N/NS(=O)(=O)c3ccccc3)ccc2OC)cc1,–,–,·,–,–,–
SMILES,ClpP mod,A549 tox,Nrf2 inh,TCR activator,Nrf2 activator,miR-21 reporter
Cc1cc(-c2ccc(C)c(S(=O)(=O)Nc3cccc(C#N)c3)c2)on1,–,–,7.3µM,·,–,–
CCOC(=O)[C@H]1O[C@@H]1C(=O)N[C@@H](CC(C)C)C(=O)NCCC(C)C,?,21µM,–,–,–,–
O=C1CC(c2ccco2)CC2=C1C(c1ccccc1)n1nc(C(F)(F)F)nc1N2 (configuration not stated),25µM,–,?,–,–,–
Cc1cc(=O)c2ccccc2n1Cc1ccccc1,·,–,16µM,–,–,–
COc1ccc(S(=O)(=O)N2CCOCC2)cc1NC(=O)/C=C/c1ccccc1,·,–,–,–,–,·
COCCCNC(=S)N1CCN(c2nc(-c3ccc(F)cc3)cs2)CC1,–,–,15µM,–,–,–
COc1cccc(NC(=O)Cn2c(=O)n(CC(=O)NCCc3ccccc3)c(=O)c3sccc32)c1,–,–,–,·,–,–
Cc1cc(OC(C)C(=O)N2CCN(c3ccc(F)cc3)CC2)c2c(C)c(C)c(=O)oc2c1 (configuration not stated),–,–,26µM,–,–,–
Cc1ccc(C2c3cccn3CCN2S(=O)(=O)c2ccc([N+](=O)[O-])cc2)cc1 (configuration not stated),–,–,·,·,–,–
CCNc1nc(C#N)nc(Nc2ccccc2)n1,–,–,–,·,·,·
COc1ccc(-c2nc(CS(=O)CC(=O)NCc3ccc4c(c3)OCO4)c(C)o2)cc1OC (configuration not stated),–,–,?,–,–,–
CCN=c1scc(C)n1/N=C/c1ccsc1,–,–,?,–,7.1µM,–
Cc1cccc(NCc2ccc(O)c3ncccc23)c1,·,–,?,–,–,–
CNC(=S)N1CCN(c2c(F)cc3c(=O)c(C(=O)O)cn(C4CC4)c3c2OC)CC1C (configuration not stated),28µM,–,–,–,–,–
C#CCN(Cc1ccc(OC)cc1)S(=O)(=O)C=C,–,·,·,·,·,·
Cc1ccc(NC(=O)NC(C)c2c(-n3cccc3)sc(C)c2C)cc1F (configuration not stated),–,?,23.1µM,·,–,?
Cc1ccc2nc(Cl)c3cc(C(=O)N(CCN(C)C)Cc4ccco4)sc3c2c1,25µM,–,–,–,–,–
COc1cnc(-c2ccccn2)nc1Sc1ccc(Cl)cc1,–,–,–,–,–,–
O=C1CCc2cc(S(=O)(=O)Nc3ccc(F)c(Cl)c3)ccc2N1,·,–,?,·,·,·
CN(C)c1ccc(/C=C/c2ccnc3ccccc23)cc1Cl,–,·,·,·,·,·
CCOC(=O)CC(C)(C)/C(C)=N/Nc1ccc([N+](=O)[O-])cc1[N+](=O)[O-],·,?,18.4µM,–,–,–
CC=Cc1cc2c(c(=O)o1)C(=O)C(O)C(C)O2 (configuration not stated),13µM,–,–,–,–,·
CCOc1ccccc1NC(=O)c1cc2ccccc2oc1=O,–,–,–,·,–,–
C(=C\c1cccc2ccccc12)/c1nnc(-c2cccs2)o1,28.2µM,–,–,–,–,–
Nc1c(Cl)cc(-c2cn(CCC(=O)O)c(-c3ccncc3)n2)cc1Cl,–,–,–,–,–,·
Cc1c(P(=S)(c2ccccc2)c2ccccc2)c2ccccc2n1C(=O)Cc1ccccc1,·,–,–,·,·,·
CN(C)/C=C/c1oc2ccc(O)cc2c1[N+](=O)[O-],·,16.4µM,?,–,–,–
Cc1[nH]c(=O)c(C#N)c2c1CSC(C)(C)C2,25µM,–[1.84 µM],–,·,–,–

# Screens deposited in PubChem by National Center for Advancing Translational Sciences (NCATS).
